In PubChem BioAssay (EPA / NIEHS):
Calls of active or inactive are those of the source. The calls were made as follows: active = hit-call score of the fitted dose curve at least 0.9, where 1 is the maximum; inactive = score below 0.9.

Test: ATG_RORE_CIS: Attagene CIS-FACTORIAL HepG2 Assay for human RAR-related Orphan Receptor Element (RORE) (AID 2282959)
Settings: HepG2 Attagene cis-factorial RORE reporter, mRNA; actives raise or lower the signal
Method: ATG_CIS is a cell-based, multiplexed-readout assay that uses HepG2, a human liver cell line, with measurements taken at 24 hours after chemical dosing in a 24-well plate.ATG_RORE_CIS is one of 52 assay component(s) measured or calculated from the ATG_CIS assay. It is designed to make measurements of mRNA induction, a form of inducible reporter, as detected with fluorescence intensity signals by Reverse transcription polymerase chain reaction (RT-PCR) and Capillary electrophoresis technology.Data from the assay component ATG_RORE_CIS was analyzed into 1 assay endpoint. This assay endpoint, ATG_RORE_CIS, was analyzed with bidirectional fitting relative to DMSO as the negative control and baseline of activity. Using a type of inducible reporter, measures of mRNA for gain or loss-of-signal activity can be used to understand the reporter gene at the transcription factor-level as they relate to the gene RORA and RORB and RORC. Furthermore, this assay endpoint can be referred to as a primary readout, because this assay has produced multiple assay endpoints where this one serves a reporter gene function. To generalize the intended target to other relatable targets, this assay endpoint is annotated to the nuclear receptor intended target family, where the subfamily is orphan.
Human liver HepG2 cells are transiently transfected with multiple reporter transcription units (MRTUs) in 6-well plates using FuGene 6 reagent (Roche; 3 ml FuGene/1 mg DNA). The MRTU constructs are regulated by a cis-regulating element (promoter). […] A major difference between the CIS and TRANS system is that in CIS activities of endogenous TFs are measured, whereas the TRANS assay evaluates changes in activities of exogenous, chimeric NR-Gal4 proteins. […] At the end of 24 hour incubation, total RNA was isolated using TriZol reagent (Invitrogen). The isolated RNA is then reverse-transcribed using oligo(dT) primer and Mo-MLV reverse transcriptase (Invitrogen) with DNAse I (Ambion) treatment for 30 min. The one-tenth of the produced cDNA was amplified by PCR using Taq DNA polymerase (Invitrogen) and two reporter sequence-specific primers. The PCR products were fluorescently labeled by primer extension with 6-arboxyfluorescein (6-FAM) 5'-labeled reporter sequence-specific primer (2 min at 95 C, 20 s at 68 C and 10 min at 72 C) and these products were digested with 5U of HpaI (New England Biolabs) for 2h at 37 C. The fragments were purified using Qiaquick PCR columns (Qiagen), analyzed on an ABI 3130xL genetic analyzer (Applied Biosystems) with peak positions identified by using a set of X-rhodamine (ROX)-labeled MapMarker1000 molecular weight standards (BioVentures). The raw capillary electrophoresis data was processed using Attagraph software (Attagene).

| Structure (SMILES) | outcome | AC50 |
| --- | --- | --- |
| FC(F)(F)C(F)(F)C(F)(F)C(F)(F)C(F)(F)C(F)(F)CC1CO1 (stereo not given) | inactive | – |
| CC(CCl)OP(=O)(OC(C)CCl)OC(C)CCl (stereo not given) | inactive | – |
| OC[C@@H](O)[C@@H](O)[C@H](O)[C@@H](O)CO | inactive | – |
| CCC(=O)OCCc1ccccc1 | inactive | – |
| Cc1cc(C)cc(O)c1 | inactive | – |
| FC(F)(F)C(F)(F)C(F)(F)N(C(F)(F)C(F)(F)C(F)(F)F)C(F)(F)C(F)(F)C(F)(F)F | inactive | – |
| c1ccc(-c2ccccc2-c2ccccc2)cc1 | inactive | – |
| CCc1c(Br)c(Br)c(Br)c(Br)c1Br | inactive | – |
| FC(F)(F)C(F)(F)C(F)(F)C(F)(F)C(F)(F)CCI | inactive | – |
| O=C(C=Cc1ccccc1)OCC=Cc1ccccc1 | inactive | – |
| O=C(O)C(F)(F)C(F)(F)C(F)(F)F | inactive | – |
| O=P(O)(O)OCCC(F)(F)C(F)(F)C(F)(F)C(F)(F)C(F)(F)C(F)(F)F | inactive | – |
| CS(C)(=O)=O | inactive | – |
| O[Si](c1ccccc1)(c1ccccc1)c1ccccc1 | inactive | – |
| CCCCOc1ccc(N)cc1 | inactive | – |
| O=C(O)C=C(C(F)(F)F)C(F)(F)F | inactive | – |
| CCCCNc1ccccc1 | inactive | – |
| N=C(N)C(F)(F)C(F)(F)C(F)(F)C(F)(F)C(F)(F)C(F)(F)C(F)(F)F | inactive | – |
| O=C(Cl)C(F)(F)C(F)(F)C(F)(F)C(F)(F)C(F)(F)C(F)(F)C(F)(F)C(F)(F)F | – | 44.5 µM (active) |
| O=C(O)C(F)(F)C(F)(F)C(F)F | inactive | – |

| Structure (SMILES) | outcome | AC50 |
| --- | --- | --- |
| OCC(F)(F)C(F)(F)C(F)(F)F | inactive | – |
| [Co] | inactive | – |
| O=C(CC(=O)C(F)(F)C(F)(F)F)C(F)(F)F | inactive | – |
| COC(=O)CCC(F)(F)C(F)(F)C(F)(F)C(F)(F)F | inactive | – |
| C=CC(F)(F)C(F)(F)C(F)(F)C(F)(F)C(F)(F)C(F)(F)C(F)(F)C(F)(F)C=C | inactive | – |
| C=CC(=O)OCC(F)(F)C(F)(F)C(F)(F)C(F)(F)C(F)(F)C(F)(F)C(F)(F)F | inactive | – |
| O=C(O)C(F)(OC(F)(F)C(F)(OC(F)(F)C(F)(F)C(F)(F)F)C(F)(F)F)C(F)(F)F (stereo not given) | inactive | – |
| FC(F)(Br)C(F)(F)C(F)(F)C(F)(F)C(F)(F)C(F)(F)Br | inactive | – |
| CC/C=C\CCOC(=O)c1ccccc1 | inactive | – |
| FC(F)(F)C(F)(F)CNCC(F)(F)C(F)(F)F | inactive | – |
| CCCCCCCCC(F)(F)C(F)(F)C(F)(F)C(F)(F)C(F)(F)C(F)(F)F | inactive | – |
| Nc1ccc([N+](=O)[O-])cc1O | inactive | – |
| Nc1ccc(Oc2cccc(Oc3ccc(N)cc3)c2)cc1 | – | 14.9 µM (active) |
| CCCCC(CC)COP(=O)(O)OCC(CC)CCCC (stereo not given) | inactive | – |
| O=C(O)C(F)(F)C(F)(F)C(F)(F)C(F)(F)C(F)(F)C(F)(F)C(F)(F)C(F)(F)C(F)(F)C(F)F | inactive | – |
| FC1CC(F)(F)C(F)(F)C1(F)F (stereo not given) | inactive | – |
| CCCCCCCCCCCCCCCC[N+](C)(C)Cc1ccccc1 | inactive | – |
| OCC(F)(F)C(F)(F)C(F)(F)C(F)F | inactive | – |
| CC(C)c1ccccc1N | inactive | – |
| Nc1cc(Cl)c(N)c(Cl)c1 | inactive | – |
